We go through 33 molecules from the supplement of paper PMC4723716.

± gives the uncertainty stated by the source. Whole data set: some 9,900 compounds, median “viability index relative to DMSO control” near 1, cut for the lowest 2% near 0.85. The sample as a whole holds a higher share of the lowest values than the screen did.

In this experiment the test system is Plasmodium falciparum NF54 stage V gametocytes. Briefly: viability index relative to DMSO control (fraction); higher = less gametocyte killing. Conditions: 2.5 µM, incubation time: 72 h. The method, boiled down: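 P. falciparum NF54 stage V gametocytes (serum-free medium, 0.75% gametocytemia, 1.25% hematocrit) were exposed to compound at 2.5 µM for 72 hr at 37°C under low oxygen, then stained with MitoTracker Red CMXRos and saponin for one to two hours. Red particles of 20–70 µm2 in one field per well were counted, and the viability index is that count scaled to the plate mean of solvent-only wells.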

[1] abbreviates: library set: Broad Institute DOS.
The mark [2] stands for this setting: library set: Broad Institute Blood Stage.

In the case of `N#C[C@H]1[C@H](c2ccc(C#Cc3cccc(F)c3)cc2)[C@@H](CO)N1C(=O)C1CCOCC1`, the viability index under setting [1] came out at 1.12 ± 0.025. As to `CO[C@@H]1CN(C)C(=O)c2cc(NC(=O)Nc3cc(F)ccc3F)ccc2OC[C@H](C)NC[C@H]1C`, the viability index under setting [1] worked out at 1.022 ± 0.01. In turn, `CCc1nc(N2[C@H](C#N)[C@@H](c3ccccc3-c3ccccc3C)[C@@H]2CO)sc1C` registered a viability index under setting [1] of 1.07 ± 0.088. Molecule `COc1cccc(C#Cc2ccc3c(c2)O[C@@H](CN(C)C(=O)CN2CCOCC2)[C@@H](C)CN([C@H](C)CO)S3(=O)=O)c1` returned a viability index under setting [1] of 0.966 ± 0.13. The same measure, in the same setting: in the case of `CN(C)CC(=O)N1C[C@@H]2N[C@H](C1)[C@@H]2c1ccc(-c2ccccc2F)cc1` it was 0.745 ± 0.074; in that of `COC(=O)c1ccc(CN2CC(=O)N3[C@H](CO)[C@@H](c4ccc(-c5cccnc5)cc4)[C@H]3C2)cc1`, 0.986 ± 0.01.

`O=C(Cc1cccnc1)N1CC(=O)N2[C@H](CO)[C@H](c3ccc(C#CC4CCCCC4)cc3)[C@H]2C1` registered a viability index under setting [1] of 0.801 ± 0.073. The molecule `COc1cccc(-c2ccccc2[C@@H]2[C@H](C#N)N(C(=O)c3ccccn3)[C@H]2CO)c1` came in with a viability index under setting [1] of 1.1 ± 0.072. Take `COc1ccc(NC(=O)N2CC[C@@]3(CC2)CN([C@@H](CO)c2c3c3ccc(OC)cc3n2C)C(=O)C2CCC2)cc1`: the viability index under setting [1] came to 0.897 ± 0.041. In turn, `CC(=O)N1[C@H](CO)[C@@H](c2ccccc2)C12CN(Cc1ccc(Cl)cc1)C2` came in with a viability index under setting [1] of 1.06 ± 0.056.

The molecule `COc1ccc(-c2ccccc2[C@@H]2[C@@H](CO)N(C(=O)C3CCC3)[C@H]2C#N)cc1` returned a viability index under setting [1] of 1.17 ± 0.15.

Regarding `O=S(=O)(c1ccc(F)cc1)N1C[C@@H]2N[C@H](C1)[C@@H]2c1ccc(/C=C/c2ccccc2)cc1`, the viability index under setting [1] was 0.78 ± 0.029. On the same count and under the same terms, to `CN(C)CC(=O)N1[C@H](C#N)[C@H](c2ccc(C#CC3CCCCC3)cc2)[C@@H]1CO` belongs 0.981 ± 0.11; to `COc1ccc(S(=O)(=O)Nc2cccc3c2O[C@@H](CN(C)CC2CCCCC2)[C@H](C)CN([C@H](C)CO)C3=O)cc1`, 0.958 ± 0.094; to `COc1ccccc1C#Cc1ccc([C@@H]2[C@@H](CO)N(C(=O)C3CCC3)[C@H]2C#N)cc1`, 1.06 ± 0.047. Under setting [1], `C[C@H]1CN([C@@H](C)CO)C(=O)c2c(c3ccccc3n2C)-c2ccccc2CO[C@H]1CN(C)Cc1cccc(C(F)(F)F)c1` gave a viability index of 0.952 ± 0.02. `C[C@@H]1CCCCO[C@@H](CN(C)S(=O)(=O)c2ccc(F)cc2)[C@@H](C)CN([C@@H](C)CO)C(=O)c2cc(N(C)C)ccc2O1` returned a viability index under setting [1] of 0. As to `COc1ccc(CNC(=O)c2cc3c(c(-c4cccc(-c5ccc(C#N)cc5)c4)n2)[C@H](CCO)N([S@@](=O)C(C)(C)C)C3)cc1`, the viability index under setting [1] was found to be 0.977 ± 0.085. The molecule `COc1ccccc1-c1ccc2c(c1)[C@@H]1[C@@H](CCN1S(=O)(=O)c1ccc(C)cc1)[C@H](CO)N2` registered a viability index under setting [1] of 0.836 ± 0.028. `O=S(=O)(c1cccc(F)c1)N1CC[C@H]2[C@H](CO)Nc3ccc(C#Cc4ccccc4F)cc3[C@H]21` displayed a viability index under setting [1] of 1.1 ± 0.012. Consider `O=C([C@@H]1[C@@H](CO)[C@@H]2Cn3c(ccc(C4=CCCC4)c3=O)[C@H]1N2C(=O)c1cccnc1)N1CCOCC1`, for which, under setting [1], the viability index was 1.08 ± 0.038.

Under setting [1], `CC(C)(C)[S@@](=O)N1Cc2cc(C(=O)NCCc3ccncc3)nc(-c3cccc(-c4cccc(C#N)c4)c3)c2[C@H]1CCO` had a viability index of 1.06 ± 0.084. The molecule `COc1ccccc1CN1[C@@H]2CNC[C@H]1[C@@H]2c1ccc(-c2cccnc2)cc1` had a viability index under setting [1] of 1.09 ± 0.1. Under setting [1], `N#C[C@@H]1[C@H](c2ccccc2-c2cccc(F)c2)[C@H](CO)N1C(=O)CN1CCOCC1` registered a viability index of 1.15 ± 0.068. Under setting [1], `C[C@H](CO)N1C[C@H](C)[C@H](CN(C)Cc2cccc(C(F)(F)F)c2)OCc2ccccc2-c2c(n(C)c3ccccc23)C1=O` showed a viability index of 0.972 ± 0.029.

For the molecule `COc1ccc(C#Cc2ccc3c(c2)O[C@@H](CN(C)C(=O)Nc2cccc(OC)c2)[C@@H](C)CN([C@@H](C)CO)S3(=O)=O)cc1`, under setting [2], the viability index stood at 0.612 ± 0.071.

The molecule `CCC(=O)N1C[C@]2(CCN(CC2)C(=O)Nc2ccccc2F)c2c([nH]c3cc(OC)ccc23)[C@H]1CO` registered a viability index under setting [1] of 0.9987 ± 0.0051.

As for `COc1ccc2c3c([C@@H](CO)N(C[C@]33CCN(CC4CCCC4)CC3)C(=O)C3CCC3)n(C)c2c1`, the viability index under setting [1] was 1.1 ± 0.042. Still for that read-out and setting: in the case of `COc1ccc(S(=O)(=O)Nc2ccc3c(c2)C(=O)N([C@@H](C)CO)C[C@H](C)[C@H](CN(C)Cc2ccc(C(F)(F)F)cc2)OCCCC[C@@H](C)O3)cc1` it was 1.05 ± 0.2.

On to `COc1ccccc1NC(=O)Nc1ccc2c(c1)OC[C@@H](C)N(Cc1ccccc1Cl)C[C@@H](C)[C@H](OC)CN(C)C2=O`, for which, under setting [2], the viability index is 0.821 ± 0.053. With `COc1ccc(NC(=O)N2CC[C@@]3(CC2)CN([C@H](CO)c2c3c3ccc(OC)cc3n2C)C(=O)C2CCC2)cc1`, the viability index under setting [1] was found to be 0.785 ± 0.057. Turning to `O=C(c1cccnc1)N1CC(=O)N2[C@H](CO)[C@H](c3ccc(-c4ccccc4F)cc3)[C@H]2C1`, the viability index under setting [1] came out at 1.04 ± 0.041. The same measure, in the same setting: to `Cc1noc(C)c1C(=O)N(C)C[C@H]1OCc2ccccc2-c2ccccc2C(=O)N([C@@H](C)CO)C[C@@H]1C` belongs 1.01 ± 0.065.
